Drawing on PubChem BioAssay (Tox21), this text covers Potency for ten compounds.

The structures appear in SMILES notation. Unmarked numbers belong to inactive results. Records with an inconclusive call do not appear. Activity calls are given as the source filed them. Unless noted, calls come from the whole dose curve.

Test [1] can be described thus: p53 small molecule agonists, cell-based qHTS assay (AID 1963582; active = well fitted activation curve with a large enough effect in the signal ratio in the repeat runs, not every such curve was filed as active; the % refers to the signal ratio; note: potency is the fitted concentration of half-maximal effect). An outline of the steps: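 Quantitative HTS in p53RE-bla cells: after a 5 h settling period, compounds delivered in DMSO were left on cells for 16 h at 37 C, and reporter induction was measured as fluorescence following 2 h substrate loading.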
A short description of test [2]: Nuclear factor erythroid 2-related factor 2/antioxidant responsive element (Nrf2/ARE) small molecule agonists: qHTS cell viability counter screen in human keratinocytes (AID 1919968; active = well fitted curve in the direction sought with a large enough effect in the repeat runs; an effect the other way counts as inactive or inconclusive; note: nearly all actives have a fitted effect of over 55% in size). The method in brief: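 Seed 1,500 KeratinoSens cells per well, then incubate 5 h at 37 C/5% CO2. Add compounds in DMSO and incubate 23 h. Add CellTiter-Fluor, wait 1 h and read fluorescence.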

Test [3] can be described thus: Nuclear factor erythroid 2-related factor 2/antioxidant responsive element (Nrf2/ARE) small molecule agonists: luciferase reporter gene qHTS assay in human keratinocytes (AID 1919969). Note: nearly all actives have a fitted effect of over 35% in size.
Test [4] addresses Gonadotropin-releasing hormone receptor (Homo sapiens) (UniProt P30968). Description: Human gonadotropin-releasing hormone receptor (GnRHR) small molecule agonists, calcium flux assay in GnRHR-HEK293 cells (AID 1920063). Note: nearly all actives have a fitted effect of over 35% in size. An outline of the steps:
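Cells: HEK293 stably expressing human GnRHR. Steps: overnight (18 h) culture, 1 h calcium dye loading at 37 C, compound addition, kinetic fluorescence read at 480/540 nm. Each compound tested at 15 concentrations in triplicate.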

In test [5] the target is KiSS-1 receptor (Homo sapiens) (UniProt Q969F8). Nature of the test: Human kisspeptin (KISS1R) small molecule agonists, calcium flux assay in KISS1R-HEK293 cells (AID 1920064; active = well fitted curve in the direction sought with a large enough effect in the repeat runs; an effect the other way counts as inactive or inconclusive). An outline of the steps:
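Cells plated and incubated 18 h; dye added, 1 h at 37 C; compounds in DMSO pinned in; signal read at 480/540 nm every second for 3 min. Each compound tested at 15 concentrations in triplicate.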
For orientation: Calcium flux is commonly read through the fluorescence of an indicator in the cells.

Test [6] is described as follows: G protein-coupled receptor (GPCR) small molecule agonists, calcium flux assay: HEK293 wild type cell line counter screen (AID 1920065). An outline of the steps: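 Counter-screen of the Tox21 10K library for non-specific calcium release: dye-loaded cells received compounds in DMSO and were monitored by kinetic fluorescence (480/540 nm, 3 min). Fifteen concentrations, run in triplicate.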

Test [7] in a line: p53 small molecule agonists, cell-based qHTS assay with rat liver microsomes: qHTS cell viability counter screen (AID 1963580). Note: nearly all actives have a fitted effect of over 45% in size. An outline of the steps: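 Intracellular ATP, by CellTiter-Glo luminescence, defines viability. HCT-116 p53RE-bla cells, 4,000 per well, were compound-treated in the presence of rat liver microsomes and NADPH for 16 h at 37 C.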
Test [8] can be described thus: p53 small molecule agonists, cell-based qHTS assay: qHTS cell viability counter screen (AID 1963581). Note: nearly all actives have a fitted effect of over 45% in size. An outline of the steps:
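Cells: HCT-116 with p53 response element-driven beta-lactamase. Treatment: 16 h, 37 C, compounds in DMSO. Read: CellTiter-Glo luminescence after 30 min RT.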
(In qHTS, concentration-response curves come from the screen itself.)

Test [9] deals with 5-hydroxytryptamine receptor 2A (Homo sapiens) (UniProt P28223). Nature of the test: 5-hydroxytryptamine receptor 2A (HTR2A) small molecule antagonists, cell-based qHTS assay (AID 1963586). Note: nearly all actives have a fitted effect of over 45% in size. The method in brief: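 Antagonist-mode intracellular calcium assay: DOI (4 nM) added after 5 min compound pre-incubation at room temperature to dye-loaded HTR2A-CHO cells. Fluorescence followed for 3 min, sampled every second.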
Sequence of 5-hydroxytryptamine receptor 2A (Homo sapiens) (P28223 whole entry, looked up): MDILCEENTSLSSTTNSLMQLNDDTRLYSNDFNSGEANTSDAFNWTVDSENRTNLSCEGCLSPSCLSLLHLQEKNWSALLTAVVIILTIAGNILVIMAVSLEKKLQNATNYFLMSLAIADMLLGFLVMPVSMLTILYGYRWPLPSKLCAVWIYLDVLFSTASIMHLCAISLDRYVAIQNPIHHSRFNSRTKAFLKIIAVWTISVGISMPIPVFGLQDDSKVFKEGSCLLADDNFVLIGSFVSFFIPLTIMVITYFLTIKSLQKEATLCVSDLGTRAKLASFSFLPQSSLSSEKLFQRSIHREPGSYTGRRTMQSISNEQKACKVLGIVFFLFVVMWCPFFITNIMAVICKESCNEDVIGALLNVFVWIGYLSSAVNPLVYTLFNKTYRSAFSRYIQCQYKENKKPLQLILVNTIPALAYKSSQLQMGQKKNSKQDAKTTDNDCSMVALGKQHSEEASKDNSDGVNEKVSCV

For test [10] the target is unchanged. Description: 5-hydroxytryptamine receptor 2A (HTR2A) small molecule agonists, cell-based qHTS assay (AID 1963587). Note: nearly all actives have a fitted effect of over 30% in size. The method in brief:
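Kinetic calcium-flux fluorescence (2 min, 1 sec intervals) after compound addition in agonist mode. HTR2A-CHO cells were cultured 18 h, then dye-loaded 1 h at 37 C.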

Test [11] deals with Muscarinic acetylcholine receptor M1 (Homo sapiens) (UniProt P11229). Description: Cholinergic receptor muscarinic 1 (CHRM1) small molecule antagonists, cell-based qHTS assay (AID 1963588). Note: nearly all actives have a fitted effect of over 40% in size. Note: potency is the fitted concentration of half-maximal effect. The method in brief: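 CHRM1-CHO calcium-flux assay, antagonist mode. Cells were seeded 18 h, dye-loaded 1 h at 37 C and given compound for 5 min at RT, then acetylcholine was added at 50nM. FDSS fluorescence was read 3 min; 15 concentrations, three runs.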
Sequence of Muscarinic acetylcholine receptor M1 (Homo sapiens) (P11229 whole entry, looked up): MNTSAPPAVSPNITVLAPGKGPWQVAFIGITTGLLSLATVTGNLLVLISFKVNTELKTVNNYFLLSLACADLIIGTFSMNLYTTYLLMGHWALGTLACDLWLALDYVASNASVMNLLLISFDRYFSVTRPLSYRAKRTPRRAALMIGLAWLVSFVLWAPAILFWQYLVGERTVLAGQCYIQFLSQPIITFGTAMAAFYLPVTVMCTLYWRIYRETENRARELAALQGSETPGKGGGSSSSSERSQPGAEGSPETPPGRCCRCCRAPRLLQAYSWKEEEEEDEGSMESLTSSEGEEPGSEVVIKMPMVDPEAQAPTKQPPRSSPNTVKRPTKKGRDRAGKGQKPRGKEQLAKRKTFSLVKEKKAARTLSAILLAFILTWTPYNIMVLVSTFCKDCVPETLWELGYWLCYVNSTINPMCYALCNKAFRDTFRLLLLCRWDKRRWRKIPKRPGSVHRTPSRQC

A short description of test [12]: cAMP Responsive Elements (CRE) small molecule agonists, cell-based qHTS assay (AID 1963590). An outline of the steps:
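Agonist mode qHTS in CRE-bla HEK 293T cells: compounds dosed from DMSO for 3 h at 37 C/5% CO2, followed by LiveBLAzer B/G FRET substrate for 2 h at room temperature.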

Test [13] has as its target Beta-2 adrenergic receptor (Homo sapiens) (UniProt P07550). Nature of the test: Adrenergic beta2 receptor (ADRB2) small molecule antagonists, cell-based qHTS assay (AID 1963592). Note: series mostly up to about 92 µM; nearly all actives have a fitted effect of over 50% in size. An outline of the steps:
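Cells (CHO, stable ADRB2 overexpression) incubated 18-20hr at 37C; compounds added from DMSO; agonist mix (1nM isoproterenol, 100uM IBMX, 25uM Ro-20-1724) added; 0.5hr RT; d2-cAMP and anti-cAMP-cryptate added; 1hr RT; 665/615 nm read.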

For test [14] the target is unchanged. Nature of the test: Adrenergic beta2 receptor (ADRB2) small molecule agonists, cell-based qHTS assay (AID 1963593).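 Note: CHO cells stably overexpressing human ADRB2.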 An outline of the steps: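 CHO cells stably over-expressing ADRB2 were plated overnight at 37C, then dosed with compounds plus a stimulation mix containing 100uM IBMX and 25uM Ro-20-1724 for 0.5hr at room temperature. cAMP was measured by HTRF competition, 1hr.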

Test [15] has as its target D(2) dopamine receptor (Homo sapiens) (UniProt P14416). Description: Dopamine D2 receptor (DRD2) small molecule agonists, cell-based qHTS assay (AID 1963594). Note: nearly all actives have a fitted effect of over 35% in size. The method in brief:
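cAMP accumulation in DRD2-HEK293 cells measured by HTRF after 1 h detection; compounds added 10 min before NKH477 (200nM […]) forskolin-analogue stimulation, 30 min at room temperature, with Ro20-1724 present at 0.1 mM final.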

The target is the same in test [16]. Nature of the test: Dopamine D2 receptor (DRD2) small molecule antagonists, cell-based qHTS assay (AID 1963595; active = well fitted inhibition curve with a large enough effect in the signal ratio in the repeat runs, with a control signal flat; the % refers to the signal ratio). The method in brief: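 Stable D2 receptor HEK293 line, 24 h after seeding. Compound preincubated 10 min, then quinpirole (12 nM) with forskolin analogue NKH477 (200 nM), 30 min, room temperature. Detection by time-resolved FRET of cAMP.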
In test [17] the target is Muscarinic acetylcholine receptor M1 (Homo sapiens) (UniProt P11229). Nature of the test: Cholinergic receptor muscarinic 1 (CHRM1) small molecule agonists, cell-based qHTS assay (AID 1963589). Note: nearly all actives have a fitted effect of over 35% in size. An outline of the steps:
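Agonist-mode qHTS in CHO cells stably carrying human muscarinic M1. Intracellular calcium is tracked by fluorescence every second after compound transfer; each compound runs at 15 concentrations in three independent runs.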

A short description of test [18]: cAMP Responsive Elements (CRE) small molecule antagonists, cell-based qHTS assay (AID 1963591; active = well fitted inhibition curve with a large enough effect in the signal ratio in the repeat runs, not every such curve was filed as active; the % refers to the signal ratio). An outline of the steps:
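Antagonist mode: test compounds are co-incubated with the adenylyl cyclase activator NKH477 (0.25 uM final) on CRE-bla HEK293T cells for 3 h at 37 °C, followed by LiveBLAzer substrate loading.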

The nature of test [19]: p53 small molecule agonists, cell-based qHTS assay with human liver microsomes: qHTS cell viability counter screen (AID 1963579). Note: nearly all actives have a fitted effect of over 45% in size. An outline of the steps: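 Metabolic activation used human liver microsomes and NADPH, both 0.5 mg/mL final, over 16 hours at 37 C on p53RE-bla cells (4,000/well). Cytotoxicity measured by CellTiter-Glo luminescence, 30 min at room temperature.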

Sequence of Beta-2 adrenergic receptor (Homo sapiens) (P07550 whole entry, looked up): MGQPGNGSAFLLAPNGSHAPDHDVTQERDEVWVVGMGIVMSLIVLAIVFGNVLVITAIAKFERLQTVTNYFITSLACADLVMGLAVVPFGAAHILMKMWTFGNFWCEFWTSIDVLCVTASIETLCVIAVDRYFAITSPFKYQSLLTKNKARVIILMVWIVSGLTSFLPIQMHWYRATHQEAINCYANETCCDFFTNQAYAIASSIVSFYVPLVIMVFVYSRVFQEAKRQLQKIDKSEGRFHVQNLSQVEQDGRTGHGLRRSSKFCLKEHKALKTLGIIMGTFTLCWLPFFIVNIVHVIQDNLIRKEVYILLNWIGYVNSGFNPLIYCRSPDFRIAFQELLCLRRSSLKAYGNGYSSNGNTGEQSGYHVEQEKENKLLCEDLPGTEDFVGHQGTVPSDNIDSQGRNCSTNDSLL
Sequence of D(2) dopamine receptor (Homo sapiens) (P14416 whole entry, looked up): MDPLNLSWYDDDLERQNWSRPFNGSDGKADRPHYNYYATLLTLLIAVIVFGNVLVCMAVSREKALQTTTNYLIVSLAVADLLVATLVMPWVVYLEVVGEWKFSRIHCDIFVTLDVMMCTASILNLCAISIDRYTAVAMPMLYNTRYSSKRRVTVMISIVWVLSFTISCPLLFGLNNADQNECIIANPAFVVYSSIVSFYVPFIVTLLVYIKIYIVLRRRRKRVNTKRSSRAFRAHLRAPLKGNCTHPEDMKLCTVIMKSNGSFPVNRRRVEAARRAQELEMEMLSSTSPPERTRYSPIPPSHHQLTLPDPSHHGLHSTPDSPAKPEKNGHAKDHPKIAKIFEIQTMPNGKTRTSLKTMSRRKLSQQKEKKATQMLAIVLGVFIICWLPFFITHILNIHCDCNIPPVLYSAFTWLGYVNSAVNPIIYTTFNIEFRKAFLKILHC
Sequence of KiSS-1 receptor (Homo sapiens) (Q969F8 whole entry, looked up): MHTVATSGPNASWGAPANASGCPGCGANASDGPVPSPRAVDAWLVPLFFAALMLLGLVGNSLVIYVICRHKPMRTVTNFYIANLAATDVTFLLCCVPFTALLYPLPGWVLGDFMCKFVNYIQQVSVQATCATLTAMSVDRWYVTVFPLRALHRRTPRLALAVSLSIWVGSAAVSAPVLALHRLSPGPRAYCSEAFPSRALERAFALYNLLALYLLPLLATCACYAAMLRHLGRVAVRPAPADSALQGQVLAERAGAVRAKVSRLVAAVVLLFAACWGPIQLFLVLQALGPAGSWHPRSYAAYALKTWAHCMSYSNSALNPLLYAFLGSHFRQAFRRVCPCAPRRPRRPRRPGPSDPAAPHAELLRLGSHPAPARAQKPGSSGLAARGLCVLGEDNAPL
Sequence of Gonadotropin-releasing hormone receptor (Homo sapiens) (P30968 whole entry, looked up): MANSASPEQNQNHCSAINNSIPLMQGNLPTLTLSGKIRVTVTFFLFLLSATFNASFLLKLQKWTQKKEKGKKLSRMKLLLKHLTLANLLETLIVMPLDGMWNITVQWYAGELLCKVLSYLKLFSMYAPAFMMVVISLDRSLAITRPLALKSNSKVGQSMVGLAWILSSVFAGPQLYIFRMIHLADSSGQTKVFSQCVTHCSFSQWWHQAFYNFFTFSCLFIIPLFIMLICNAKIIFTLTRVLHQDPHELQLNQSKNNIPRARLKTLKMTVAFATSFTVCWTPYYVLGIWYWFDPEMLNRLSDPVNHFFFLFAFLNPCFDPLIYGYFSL

Turning to `CNC(=O)O/N=C(\C)SC`, the Potency entry in [1] was “inactive”.
The same measure, in the same setting: to `N#Cc1c[nH]cc1-c1cccc2c1OC(F)(F)O2` belongs 14.5 µM (active).
Regarding `NNC(N)=O`, the Potency result in [2], in test [3], in test [4], in [5], in test [6] and in [7] was “inactive” in each case. The Potency entry in [8], in test [9], in [10], in test [11], in test [12] and in test [13] was “inactive” each time. Further, the Potency result in [14], in test [15] and in test [16] was “inactive” in each case.
Consider `CC(=O)NC1CCSC1=O` (stereo unspecified), for which the Potency result in [2], in test [3], in test [4], in test [5], in test [6] and in test [7] was “inactive” each time. The Potency result in test [8], in test [9], in test [10], in test [11], in test [17] and in test [12] was “inactive” each time. The Potency result in [18], in test [13], in test [14] and in [16] was “inactive” each time.
For the compound `FC(Cl)(Cl)C(F)(Cl)Cl`, the Potency result in [2], in test [3], in test [4], in test [5], in test [6] and in [19] was “inactive” each time. Moreover, the Potency result in test [8], in test [9], in test [10], in test [11], in test [17] and in [12] was “inactive” in each case. Further, the Potency entry in test [18], in test [13], in test [15] and in test [16] was “inactive” in each case.
In the case of `CCCN(CCC)c1c([N+](=O)[O-])cc(S(C)(=O)=O)cc1[N+](=O)[O-]`, the Potency result in test [2], in test [3], in test [4], in [5], in [6] and in [19] was “inactive” in each case. Besides, the Potency result in test [8], in test [9], in test [10], in [18], in test [13] and in [14] was “inactive” throughout. In addition, the Potency result in test [15] and in test [16] was “inactive” throughout. Besides, in test [11], the Potency was 10.6 µM (active).
Take `CCCCOP(=O)(O)OCCCC`: the Potency entry in [2], in [3], in test [4], in test [5], in test [6] and in test [19] was “inactive” each time. Moreover, the Potency entry in test [8], in [9], in test [10], in [11], in test [17] and in test [12] was “inactive” throughout. Moreover, the Potency entry in test [18], in test [13] and in [15] was “inactive” in each case.
Take `CCNP(=S)(OC)O/C(C)=C/C(=O)OC(C)C` (stereo unspecified): the Potency entry in [2], in [3], in [4], in test [5], in [6] and in test [7] was “inactive” in each case. In addition, the Potency entry in test [8], in [1], in test [9], in test [10], in [11] and in [17] was “inactive” throughout. Moreover, the Potency entry in test [12], in [18], in [13], in test [14] and in test [16] was “inactive” throughout.
For the compound `O=Cc1ccc2c(c1)OCO2`, the Potency result in test [2], in [3], in test [4], in [5], in test [6] and in test [19] was “inactive” in each case. For the same compound, the Potency entry in test [7], in test [9], in [10], in test [11], in [17] and in test [12] was “inactive” throughout. Moreover, the Potency result in [18], in [13], in test [15] and in test [16] was “inactive” each time.
Consider `BrCC1CO1` (stereo unspecified), for which the Potency entry in [2], in [3], in [4], in [5], in test [6] and in test [19] was “inactive” throughout. Besides, the Potency result in [7], in [9], in test [17], in test [12], in test [18] and in test [13] was “inactive” in each case. Also, the Potency entry in [15] and in test [16] was “inactive” each time.
